# Experimental data as given in ChEMBL document CHEMBL3988442, “University of Dundee, Small-Polar-MMV Screening Library” (2021).
# In all, about 48,000 compounds went through this assay and about 13,000 (27%) showed an effect of 50% or more. The list shows a part of the results.
# Test system: Wolbachia pipientis
# Experiment: Anti-Wolbachia Cell-Based Screen
# Type: functional
# Parameters: scale not given: in the data most compounds retested in dose-response had high values
# Details: 5 µM
row,Compound,Percent Effect [%]
1,COc1ccc(Br)c(C(=O)N2CCC(c3n[nH]c(C4CC4)n3)CC2)c1,9.985
2,O=C(Nc1cccc2c1CCCC2)c1cccc(CN2CC[C@H](O)C2)c1,-13.79
3,Cn1cc(C(=O)CC2CCCN2C(=O)c2coc3ccccc23)cn1 (configuration not stated),99.8
4,COc1cccc(CNCc2ccnc(N3CCOCC3)c2)c1OC,119.8
5,CC1CCN(C)c2ccccc2N1C(=O)c1ccc(=O)n(C)c1 (configuration not stated),-5.744
6,Cc1ncsc1-c1nnc(C2CCN(Cc3ccccc3Cl)CC2)o1,122.3
7,O=C(O)C(F)(F)F.O=C([C@H]1CC[C@@H]2[C@@H](CCN2C2CCOCC2)O1)N1CCOCC1,111.7
8,O=C(CCc1cc(Cl)no1)N1CCN(CCn2cncn2)CC1,-9.479
9,COCC(=O)NC[C@H]1OC[C@@H](NC2CCC(F)(F)CC2)[C@@H]1O,-6.952
10,O=c1[nH]nc2nc(N3CCOCC3)ccn12,3.869
11,NC(=O)Nc1cccc(F)c1C(=O)NC1CCCC1,2.904
12,CCn1cc(CN2CC3CCCN3C[C@H]2C)c(C)n1 (some centres not stated),-10.13
13,Cl.Cl.FC(F)(F)c1cccc(-c2c[nH]c(C3CCCN3)n2)c1 (configuration not stated),-28.55
14,Cc1ccc(CNC(=O)C2CCN(C(=O)c3ccccc3)CC2)n1C,-7.91
15,CC(C)CNC(=O)CCN1C(=O)CCc2cc(F)ccc21,-21.96
16,CCN(CC)Cc1cn2c(n1)CN(C1CCOC1)CC2.O=C(O)C(F)(F)F.O=C(O)C(F)(F)F (configuration not stated),96.5
17,COc1ccc(C2=C(C)C(N3CCc4ccccc4C3)=NS2(=O)=O)cc1,-1.571
18,CN(C)c1ccc2c(c1)CN(C(=O)c1ccco1)C2c1cnco1 (configuration not stated),6.499
19,CC(C)N1CCCC1c1csc(N)n1 (configuration not stated),125.7
20,Cc1cc(C)nc(CN(C)C(=O)c2cccc(CCC(C)(C)O)c2)c1,33.03
21,O=C(c1ccc(F)cc1F)N1CC[C@H](O)[C@@H](N2CCOCC2)CC1,0.4748
22,Cn1cc(C(=O)N2CCCC(c3cnccn3)C2)cn1 (configuration not stated),131
23,Cc1cc(C)cc(OCCN(C)Cc2ccc(S(=O)(=O)N(C)C)o2)c1,89.38
24,CO[C@@H]1CO[C@@]2(CCCN(C(=O)C3CC=CC3)C2)C1,95.67
25,Cc1noc(C)c1CS(=O)(=O)CC(=O)NCCc1cccs1,0.1957
26,COCCOCC(=O)Nc1ccc(F)cc1C,92.33

row,Compound,Percent Effect [%]
1,Cc1ccc(CNC(=O)N2CCOCC2C2CC2)cc1F (configuration not stated),-8.546
2,COc1ccc(Cc2ncc3c(n2)CN(C(=O)CN(C)C)C3)cc1,-15.7
3,Cc1ccc(-c2[nH]c3ccccc3c2C(=O)O)c(C)c1,112.6
4,Cc1nc(C)c(C(=O)N2CCc3nnc(C4CCCCN4C)n3CC2)s1 (configuration not stated),78.92
5,Cc1[nH]nc2ncc(C(=O)N3CCN(CC(C)(C)O)CC3)cc12,-29.67
6,COc1ccc(OC)c(NC(=O)NCC(O)c2ccc(F)c(F)c2)c1 (configuration not stated),19.22
7,COc1ccc(C(=O)C2CCCN(c3cc(OC)ncn3)C2)c(C)c1 (configuration not stated),-87.76
8,CCc1ccc2nc(C)cc(C(=O)NC3CCNC3=O)c2c1 (configuration not stated),1.98
9,O=C(CN1CCc2cncnc2C1)NC(C1CC1)C1CC1,0.03163
10,CCN1C[C@H]2CCN(C(C)=O)CC[C@H]2S1(=O)=O,7.241
11,CCn1ncnc1CN(CCOC)Cc1ccc(C)cc1,-0.7993
12,COCC1CN(S(=O)(=O)Cc2ccc(C)cc2)Cc2c1cnn2C.O=C(O)C(F)(F)F (configuration not stated),-11.46
13,COc1c(CNCc2ccc(S(C)(=O)=O)cc2)c(C)nn1C,139.8
14,Cc1cc(NC(=O)NC(C)CN2CCN(c3ccccc3)CC2)on1 (configuration not stated),-17.45
15,Cl.O=C(Nc1ccccn1)c1cncc(C2CCNCC2)n1,82.75
16,CC(=O)Nc1cccc2c1ccn2CC(=O)Nc1n[nH]c(CC(C)C)n1,102.1
17,CCC(=O)Nc1cccc(OCC(=O)N[C@@H]2C[C@H]3CC[C@@H]2C3)c1,110
18,Cc1noc(CCCC(=O)N2CCCCC2c2nccs2)n1 (configuration not stated),4.452
19,CN(Cc1n[nH]c2c1CCCC2)C(=O)c1cccc(CCC(C)(C)O)c1,-30.85
20,O=C(Nc1cc(C(F)(F)F)ccc1Cl)c1ccc(N2CCCC2)nn1,13.93
21,CC(C)N(C)S(=O)(=O)N(Cc1cccs1)Cc1cccs1,-8.549
22,CC(=O)N1CCN(c2cc(N(C)C)cnn2)CC1,5.157
23,CC(C)c1ncc2c(n1)CN(Cc1ccc3c(c1)OCCO3)CC2,-34.65
24,CCOc1ccccc1OC1CCN(C(=O)c2nc(=O)[nH][nH]2)CC1,-16.56
25,Cc1ccc(-c2cn[nH]c2C2CCCN(c3ccnc(C)n3)C2)cc1 (configuration not stated),-2.431
26,CC(NC(=O)CSCC(=O)Nc1ccccc1)c1ccccc1 (configuration not stated),5.031

row,Compound,Percent Effect [%]
1,CNC(=O)c1cccc(NCC(=O)Nc2cc(C)nn2C)c1C,11.4
2,Cc1cc(C)n(CC2CCCN2C(=O)c2c[nH]c3ncccc23)n1 (configuration not stated),-7.335
3,CN1CC(c2cc(O)nc(NCc3cccc(F)c3)n2)CC1=O (configuration not stated),104.4
4,COCC(=O)N[C@H](C(=O)NC(C)c1cc(C)ccc1C)C(C)C (some centres not stated),-5.803
5,CCOCc1ncn2c1CN(S(=O)(=O)c1cccs1)CCC2,-7.324
6,O=C(c1cc(COc2ccc3c(c2)OCO3)[nH]n1)N1CCCC1,-5.101
7,CCc1noc(C2CCCCN2C(=O)c2nnc3ccccc3n2)n1 (configuration not stated),13
8,C[C@@H]1CN(CC(C)(C)N2CCOCC2)CC[C@@]1(O)C1CCOCC1,4.466
9,CC1(C)CC(CC(=O)N2CC(C)(C)[C@@](C)(O)C2)CC(C)(C)N1,-10.88
10,CCC(NC(=O)c1cnc(N(C)C)nc1C)c1ccc(S(C)(=O)=O)cc1 (configuration not stated),-15.6
11,COc1ccc(C(CNS(=O)(=O)c2cn(C)nc2C)N2CCCC2)cc1.Cl (configuration not stated),105.6
12,CN(C)S(=O)(=O)c1ccc(F)c(NC(=O)COCC2CC2)c1,-1.216
13,CSc1ccc(-c2nc(CN3CCC(C(N)=O)CC3)c(C)o2)cc1,12.72
14,COc1cccc(C(=O)NCC2CCN(C(=O)c3ccoc3)CC2)c1,-1.127
15,O=C(NCC1CC1)c1ccc(NC(=O)c2ccco2)cc1,109.6
16,O=C(NCCOc1ccc(C(F)(F)F)cn1)c1ccoc1,0.7109
17,COc1cc(C2CC(=O)Oc3cc(C)[nH]c(=O)c32)ccc1OC(F)F (configuration not stated),2.33
18,Cc1ccc(C(=O)N2CCC3(CC2)CC(c2ccccc2)C(=O)N3)o1 (configuration not stated),-4.481
19,CC(=O)N1CCC2(CC1)CC(C(C)C)=NO2,118.9
20,CCc1n[nH]c(C2CN(C(=O)c3cnn(CC)c3)CCO2)n1 (configuration not stated),143.5
21,O=C1CC(NCc2cnc(C3CCCCC3)nc2)CN1c1ccccc1 (configuration not stated),-13.32
22,Cc1ccc(CN(C)C)cc1NC(=O)C1CC=CC1,-13.67
23,c1ccc2c(c1)CCN(c1ncnc3sc4c(c13)CCNC4)C2,-22.34
24,CCn1cnnc1CN(C)Cc1c[nH]nc1-c1ccc(F)cc1,6.499
25,CCCn1ccnc1CN1CCC(Oc2ccc(Cl)cc2)(C(=O)O)CC1,-1.396
26,Cc1cc(NCCOCCS(C)(=O)=O)nc2ccccc12,-11.25

row,Compound,Percent Effect [%]
1,CCc1csc(CNCC(=O)Nc2ccc(Cl)c(C)c2)n1,20.64
2,O=C(c1cccc(S(=O)(=O)NCCCn2cccn2)c1)N1CCOCC1,-8.398
3,O=C(Cn1cnc(-c2ccccc2)cc1=O)Nc1ccncc1,13.41
4,CN(C(=O)c1ccccc1NCC(=O)O)C(C1CC1)C1CC1,114.3
5,Cn1cc(CN2CCc3ncnc(C4CCOC4)c3CC2)cn1 (configuration not stated),2.928
6,O=C(O)C(F)(F)F.O=C(c1cc(C2CC2)on1)N1C[C@@H]2COC[C@]2(COc2cccnc2)C1,101.2
7,COc1cccnc1NC(=O)c1ccc(COCC(F)(F)F)cc1,77.14
8,CC(C)Cc1noc(CN2CCN(CCOc3ccc(Cl)cc3)CC2)n1,-9.815
9,CCn1cnnc1CNC(=O)N(C)Cc1ccc(F)c(F)c1,-10.5
10,Cc1ccc2c(c1)C1(CCN(C(N)=O)CC1)CN2C(=O)N(C)C,10.3
11,CSCCc1ccc(NC(=O)NC(C)Cn2cncn2)cc1 (configuration not stated),-13.08
12,O=C(C1CCOCC1)N1C[C@@H]2OCCN(CCN3CCCC3)[C@@H]2C1,-5.298
13,c1ccc(Cc2noc(CNC3CCc4ncnn4C3)n2)cc1 (configuration not stated),-0.1669
14,COCc1noc(CN2CCCCC2CCc2cccs2)n1 (configuration not stated),103.5
15,CCCNc1nc(CS(=O)(=O)c2ccccc2)cs1,-6.524
16,COc1ccc2nc(C3CC3)cc(C(=O)NCc3ncnn3C)c2c1,-9.156
17,O=c1cc(N2CCNCC2)cnn1CCc1ccc(F)cc1,-7.094
18,O=C(N[C@@H]1CN(c2ncccn2)C[C@@H]2CCCO[C@@H]21)c1cnccn1.O=C(O)C(F)(F)F,-32.47
19,Cc1n[nH]c(C)c1-c1nccnc1CC1CCNC1 (configuration not stated),100.9
20,CC(C)CN1C(=O)C2(CCN(Cc3ccsc3)C2)c2ccccc21.O=C(O)C(F)(F)F (configuration not stated),118.8
21,O=C(CC(F)(F)F)N1CCC2(CCCN(c3nncs3)C2)C1 (configuration not stated),-11.31
22,O=C(O)C(F)(F)F.O=C([C@H]1CC[C@@H]2[C@@H](CCN2C2CCCC2)O1)N1CCOCC1,125.5
23,COCc1nc2n(n1)CCCC2Nc1nc(C2CC2)ns1 (configuration not stated),-6.792
24,CC(=O)N1CC(=O)N(c2cnn(C)c2)CC12CCN(Cc1ccsc1)C2.O=C(O)C(F)(F)F.O=C(O)C(F)(F)F (configuration not stated),4.027
